SW480 rereplic: induces DNA re-replication in SW480 colon adenocarcinoma cells; actives 1.8% (n = 340,000); Potency, µM (series often up to 46.1 µM), hits mostly activators; SW480 DNA re-replication, Hoechst DNA content imaging, 48 h; AID 624297; also: nearly all actives have a fitted effect of over 55% in size
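DNA re-replication was detected as more nuclei of elevated Hoechst intensity after 48 hr exposure to compound (23 nL pinned per well of 250 cells).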
MCF10A rereplic: DNA re-replication induction in MCF 10a cells. Potency, µM (doses to about 46.1 µM), actives largely listed as activators. MCF 10A DNA re-replication, Hoechst nuclear intensity, 48 h. actives 2.9% (n = 350,000); also: nearly all actives have a fitted effect of over 50% in size
TDP1 cell noCPT: qHTS for Inhibitors of human tyrosyl-DNA phosphodiesterase 1 (TDP1): qHTS in cells in absence of CPT. DT40 Tdp1-/- hTDP1 cells, no CPT, ATP luminescence, 48 h. Potency, µM (titrated, usually from 46.2 µM), hits mostly inhibitors. actives 15% (n = 420,000). AID 686978, 2013; also: nearly all actives have a fitted effect of over 55% in size
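Seeded 400 DT40-hTDP1 cells/well (vehicle DMSO, no 20 nM CPT); pinned compounds; ≥48 hr at 37 °C; CellTiter-Glo luminescence as viability measure.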
IL1B secr inh: blocks inflammasome-driven IL-1 beta release; THP-1 LPS/ATP IL-1B secretion, AlphaLISA, 16 h; stronger effect = lower value; activity change, % at 57.5 µM; actives 4.7% (n = 360,000); AID 743279; in the data active = activity change below about -50%; inconclusive = mostly about -30% to -49%
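Secreted IL-1B measured by AlphaLISA bead assay after 16 h compound exposure of THP-1 cells; compounds (final up to 57.5 uM) added 1 h before LPS (250 ng/mL) and ATP (1.25 mM) stimulation; lower signal means less secretion.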
TDP1 cell CPT: growth inhibition of DT40 Tdp1-/-;hTDP1 cells with camptothecin (screen for TDP1 inhibitors) | chicken DT40 Tdp1-/-;hTDP1 cells + 20 nM CPT, ATP luminescence, 48 h | Potency, µM (titrated, usually from 46.2 µM), most hits filed as inhibitors | actives 12% (n = 420,000) | AID 686979; also: nearly all actives have a fitted effect of over 55% in size
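Cell growth measured by CellTiter-Glo luminescence after a minimum 48 h, 37 C compound exposure with 20 nM CPT in Tdp1-knockout DT40 cells stably expressing hTDP1, seeded 400/well; qHTS titration format.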
Chronic BCR inh: chronic active BCR signaling inhibition | ABC-DLBCL IkBa-CBG/CBR reporter, luminescence ratio, 4 h | Potency, µM (doses to about 46.1 µM), hits mostly inhibitors | actives 0.05% (n = 340,000) | AID 493014; active = well fitted inhibition curve with a large enough effect in the signal ratio, with a control signal flat, not every such curve was filed as active; inconclusive = small, poorly fitted or top-dose-only effect, or effect the other way, or a change in a side signal; the % refers to the signal ratio
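TMD8 ABC-DLBCL cells carrying doxycycline-inducible green luciferase fused to IkappaBalpha plus unfused red luciferase were exposed to compounds (up to 46 uM) for 4 hrs at 37C. Activity came from the overlap-corrected green/red luminescence ratio.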
Of the large screens only hits and unclear results are named; the others gave an inactive call. Hits are enriched below; roughly 19% of the tested compounds scored in any of these assays. Unless noted, calls follow the shape of the dose curve; as a rule, active = well fitted curve in the direction sought with a large enough effect; inconclusive = small, poorly fitted or top-dose-only effect, or another doubt; inactive = no such curve, though single readings can be large; an effect the other way counts as inactive or inconclusive.

CCN1C(=O)/C(=C/C=C2/Sc3ccccc3N2CCO)SC1=S	TDP1 cell noCPT inconclusive, TDP1 cell CPT inconclusive
CCCC[C@]12Cc3cc(C#N)ccc3C(O1)c1c(c3cc(F)ccc3oc1=O)O2	none (no result: SW480 rereplic, MCF10A rereplic, TDP1 cell noCPT, IL1B secr inh, TDP1 cell CPT)
Cc1ccc(C)c(Nc2c([N+](=O)[O-])c(=O)oc3ccccc23)c1	SW480 rereplic inconclusive, MCF10A rereplic inconclusive, TDP1 cell noCPT 10µM, IL1B secr inh -58, TDP1 cell CPT 23µM
CS(=O)(=O)c1ccc(S(=O)(=O)N2CCN(C(=O)C(O)c3ccccc3)CC2)cc1 (centres undefined)	none (no result: SW480 rereplic, MCF10A rereplic, Chronic BCR inh)
COC(=O)CNC(c1ccccc1)c1cc(Br)ccc1NC(=O)c1cc(OC)c(OC)c(OC)c1 (centres undefined)	TDP1 cell noCPT 7.31µM, TDP1 cell CPT 16.4µM (no result: SW480 rereplic, MCF10A rereplic, IL1B secr inh, Chronic BCR inh)
Cc1ccc(CN2CCSc3ccc(C(=O)NCc4cccnc4)cc32)cc1	TDP1 cell noCPT inconclusive, TDP1 cell CPT 23µM, Chronic BCR inh inconclusive
CCC(CC)=NNc1cccc([N+](=O)[O-])c1	Chronic BCR inh inconclusive (no result: SW480 rereplic)
CCc1ccc(S(=O)(=O)c2nnn3c2nc(NC(C)C)c2sccc23)cc1	TDP1 cell noCPT inconclusive, TDP1 cell CPT 20.6µM (no result: SW480 rereplic, MCF10A rereplic, IL1B secr inh, Chronic BCR inh)
CCn1cc([N+](=O)[O-])c(C(=O)Nc2nc3ccc(OC)cc3s2)n1	MCF10A rereplic inconclusive, IL1B secr inh -59.3, Chronic BCR inh inconclusive
CC(C)c1ccc(-c2nnc(SCC(=O)NC3CC3)n2C)cc1	none
COc1ccccc1C(=O)NCc1ccco1	none
COc1ccc2[nH]c(=O)c(-c3noc(-c4ccccc4)n3)cc2c1	TDP1 cell noCPT 18.4µM, TDP1 cell CPT 20.6µM
O=C(CCNC(=O)c1ccco1)Nc1cccc(C(F)(F)F)c1	Chronic BCR inh inconclusive
C=CCn1c2ccccc2c(=O)c2cc(C#Cc3ccccn3)ccc21	MCF10A rereplic inconclusive, TDP1 cell noCPT 18.4µM, IL1B secr inh inconclusive, TDP1 cell CPT 25.9µM, Chronic BCR inh inconclusive
CCOc1ccccc1CNC(=O)c1oc2c(c1C)-c1[nH]ncc1CC2	TDP1 cell noCPT 16.4µM, TDP1 cell CPT 16.4µM (no result: SW480 rereplic, MCF10A rereplic, IL1B secr inh, Chronic BCR inh)
COc1ccc(-c2noc(N(c3ccc(F)c(Cl)c3)c3nc(-c4ccc(OC)c(OC)c4)no3)n2)cc1OC	none (no result: SW480 rereplic, MCF10A rereplic, IL1B secr inh, Chronic BCR inh)
Cc1cnc(CNc2ncnc3ccc(-c4ccccc4C#N)cc23)cn1	none (no result: SW480 rereplic, MCF10A rereplic, IL1B secr inh, Chronic BCR inh)
CCN(C(=O)CSc1ccc2ccccc2n1)C1CCCCC1	MCF10A rereplic inconclusive, TDP1 cell noCPT inconclusive, IL1B secr inh -68.8, TDP1 cell CPT inconclusive
O=C(O)/C=C/C(=O)N(CC1CCCO1)C1CC(=O)N(c2c(Cl)cccc2Cl)C1=O (centres undefined)	SW480 rereplic inconclusive, Chronic BCR inh inconclusive
Cc1cc(Nc2cccc(Cl)c2)nc2ccc(NC(=O)Cc3c(F)cccc3Cl)cc12	TDP1 cell noCPT 7.3µM, TDP1 cell CPT 13µM (no result: SW480 rereplic, MCF10A rereplic, IL1B secr inh, Chronic BCR inh)
COc1ccc(C(=O)C2CCCN(Cc3cccn3-c3ccc(Cl)cn3)C2)c(OC)c1 (centres undefined)	TDP1 cell noCPT 21µM, TDP1 cell CPT 13µM, Chronic BCR inh inconclusive (no result: IL1B secr inh)
CCOc1ccc(S(=O)(=O)NCc2ccc3c(c2)CCN3C(=O)c2ccc(C)cc2)cc1	TDP1 cell noCPT 9.2µM, TDP1 cell CPT 13µM (no result: SW480 rereplic, MCF10A rereplic, IL1B secr inh, Chronic BCR inh)
CCc1ccc(S(=O)(=O)c2nnn3c2nc(NCCNC(C)=O)c2ccccc23)cc1	IL1B secr inh -63.7
CC(=O)N1c2ccc(S(=O)(=O)NCCc3ccccc3)cc2CC1C (centres undefined)	TDP1 cell noCPT 12µM, TDP1 cell CPT inconclusive
COCc1cc(=O)[nH]c(-c2ccccc2)n1	none

Assay outcomes (PubChem BioAssay)
